Test results taken from PubChem BioAssay.
Where “and” joins values, the source holds several entries; their conditions need not be identical. Identical values can stand only once. Calls of active or inactive are those of the source.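 Rule for the calls, unless noted: active = inhibition at or above 50% relative to wild type and mutant plate controls; inactive = inhibition below 50%.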

Experiments:
[1] = inhibitors of TNFa-induced NFkB p65 translocation, primary screen, imaging, HUVEC, MLSMR starter and 10KST1 sets (AID 438;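 active = inhibition above 20% together with a positive visual image hit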;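 note: compound added about 3h40 before a 20 min TNFalpha stimulation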;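 for inhibition: signal is the nuclear over cytoplasmic p65 intensity ratio per well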); details: HUVEC TNFa-induced p65 nuclear translocation; cell count: measured here: nuclei count (cytotoxicity indicator), at 2.08 µM unless noted; inhibition: at 2 µM, stronger effect = higher value unless noted
[2] = inhibitors of mutant huntingtin aggregation, primary screen, imaging, exon1htt(103Q)mCFP cells, high-content imaging (AID 483;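 active = visual image review flags a hit and inhibition of aggregation exceeds 20%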;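 note: compound exposure lasted 3 days before fixation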;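 for nuclei count: percent of the per-plate median nuclei count of sample wells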); details: exon1htt(103Q)mCFP cell line, aggregate imaging, at 2 µM; inhibition of aggregation: stronger effect = higher value; nuclei count: measured here: cell count, toxicity
[3] = inhibitors of E-selectin induction by TNFa, primary screen, imaging, HUVEC, immunofluorescence, MLSMR starter and 10KST1 sets (AID 487;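 active = visually confirmed hit in the image check and inhibition above 20%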;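 for inhibition: signal is fraction of cell area covered by stained E-selectin grains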;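 for nuclei count: 100% = median nuclei count of all wells on the same plate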); details: HUVEC TNFalpha-induced E-selectin immunofluorescence imaging, at 2 µM; inhibition: stronger effect = higher value; nuclei count: measured here: cell number, toxicity
[4] = DUSP6 inhibitors restoring Erk phosphorylation by chemical complementation, primary imaging in DUSP6-transfected HeLa (AID 609;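 active = compounds giving at least 50% inhibition in the cell-based MKP-3 phosphatase rescue imaging test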;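 for inhibition: phospho-Erk level distribution per well compared with pooled transfected vehicle control wells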); details: HeLa MKP-3 transfected, phospho-Erk imaging KS statistic, at 10 µM
[5] = molecular target: Dual specificity protein phosphatase 6 (Homo sapiens) (UniProt Q16828); assay: as above; details: HeLa MKP-3 transfected, phospho-Erk imaging KS statistic, at 10 µM, stronger effect = higher value
Dual specificity protein phosphatase 6 (Homo sapiens), sequence (Q16828 whole entry, looked up): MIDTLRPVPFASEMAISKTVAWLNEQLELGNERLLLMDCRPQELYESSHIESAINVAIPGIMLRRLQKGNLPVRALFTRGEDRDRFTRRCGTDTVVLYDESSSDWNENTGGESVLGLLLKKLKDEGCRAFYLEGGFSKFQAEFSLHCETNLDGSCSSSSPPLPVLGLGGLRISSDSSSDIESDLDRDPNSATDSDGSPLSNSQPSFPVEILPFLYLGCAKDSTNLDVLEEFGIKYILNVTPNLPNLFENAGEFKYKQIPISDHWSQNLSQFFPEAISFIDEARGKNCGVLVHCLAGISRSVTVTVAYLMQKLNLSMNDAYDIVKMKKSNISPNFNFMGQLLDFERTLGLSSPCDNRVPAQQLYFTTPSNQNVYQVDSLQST

[6] = molecular target: Voltage-gated potassium channel subunit beta-2 (Rattus norvegicus) (UniProt P62483); assay: KvBeta enzyme negative modulators, primary screen, biochemical, NADPH fluorescence (AID 622;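 active = fluorescence slope higher than the sample average by over 3 SD, cut at about -0.22 in these data, passing the limit was not always enough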;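 note: slope of raw intensity against log time taken from 70 to 1610 s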); details: recombinant KvBeta, 4-cyanobenzaldehyde reduction, at 10 µM, stronger effect = higher value
Voltage-gated potassium channel subunit beta-2 (Rattus norvegicus), sequence (P62483 whole entry, looked up): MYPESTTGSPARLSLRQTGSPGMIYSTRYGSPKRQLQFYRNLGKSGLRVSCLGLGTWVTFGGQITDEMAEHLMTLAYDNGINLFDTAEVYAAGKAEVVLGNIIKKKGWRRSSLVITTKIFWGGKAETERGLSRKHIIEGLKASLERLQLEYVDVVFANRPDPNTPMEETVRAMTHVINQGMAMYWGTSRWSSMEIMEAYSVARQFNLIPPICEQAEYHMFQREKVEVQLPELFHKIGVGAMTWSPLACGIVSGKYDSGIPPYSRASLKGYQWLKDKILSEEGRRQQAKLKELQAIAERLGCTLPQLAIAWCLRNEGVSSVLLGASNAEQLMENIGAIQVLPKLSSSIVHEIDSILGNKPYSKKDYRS

[7] = molecular target: Voltage-gated potassium channel subunit beta-2 (Rattus norvegicus) (UniProt P62483); assay: KvBeta positive modulators, primary screen, biochemical, NADPH fluorescence (AID 623;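 active = NADPH fluorescence slope more negative than the mean of all samples by about 3 SD, 99.7% confidence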;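 note: fluorescence intensity change per second fitted from 20 to 320 s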); details: Recombinant KvBeta, NADPH fluorescence decrease slope, 10 min; at 10 µM; stronger effect = lower value
[8] = molecular target: Alpha-2C adrenergic receptor (Homo sapiens) (UniProt P18825); assay: modulators of alpha2C/GIRK thallium flux, primary screen, cell-based, HEK293 alpha2C/GIRK1/2 (AID 624;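 active = fluorescence slope after compound addition differing from the mean of all screened samples at 99.7% confidence, in either direction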;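 note: slope of fluorescence ratio to pre-addition baseline per second over 15 to 24 s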); details: thallium flux BTC fluorescence, at 10 µM, actives lie on both sides
Alpha-2C adrenergic receptor (Homo sapiens), sequence (P18825 whole entry, looked up): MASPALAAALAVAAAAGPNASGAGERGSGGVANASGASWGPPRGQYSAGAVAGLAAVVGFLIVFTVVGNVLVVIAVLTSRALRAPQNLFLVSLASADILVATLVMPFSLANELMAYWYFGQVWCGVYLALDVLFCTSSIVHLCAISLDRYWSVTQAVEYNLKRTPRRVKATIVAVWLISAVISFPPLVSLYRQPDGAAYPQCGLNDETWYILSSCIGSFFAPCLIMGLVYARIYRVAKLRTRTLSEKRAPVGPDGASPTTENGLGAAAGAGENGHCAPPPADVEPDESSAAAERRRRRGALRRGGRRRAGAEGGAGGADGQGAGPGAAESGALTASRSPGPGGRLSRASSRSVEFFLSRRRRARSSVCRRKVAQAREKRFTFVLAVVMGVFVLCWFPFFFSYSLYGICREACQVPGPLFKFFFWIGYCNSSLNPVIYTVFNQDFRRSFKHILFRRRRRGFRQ

[9] = inhibitors of larval lipid processing in zebrafish, primary screen, whole organism, PED6 fluorescence, gall bladder and intestine (AID 686;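 active = a full or partial loss of lipid-probe fluorescence in the fish gall bladder, intestine or both, judged by eye; inactive = no fluorescence loss, or compound toxic to the fish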;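 note: larvae 5 to 7 days old with five fish per well; signal comes from phospholipase A2 cleavage of quenched PED6 carried via bile; overnight exposure to compound and PED6 before scoring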); details: Zebrafish larvae PED6 lipid processing, fluorescence scoring
[10] = inhibitors of Chlamydomonas gravitaxis, primary screen, whole organism, Chlamydomonas reinhardtii, WT vs cilia-less mutant, absorbance, 96-well (AID 463189); details: OD600 absorbance, 2 days, at 10 µM, stronger effect = higher value;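 note: 0% = wild type cc124 cells in DMSO and 100% = ciliumless bld1 mutant cells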
[11] = inhibitors of Sendai virus-induced IRF3 signaling, primary screen, TLR/RLR signaling modifier project, cell-based, Sendai virus stimulus, luciferase, 10K MLSCN set (AID 602276;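 active = inhibition at or above 50% at 10 µM; inactive = inhibition below 50%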;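 note: firefly luciferase from ISG56 promoter only with Renilla not read in this screen; 0% = Sendai virus plus DMSO and 100% = medium plus DMSO without virus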); details: HEK293 RL24 IRF3 luciferase reporter, at 10 µM, stronger effect = higher value
[12] = inhibitors of poly I:C-induced TLR3 signaling, primary screen, cell-based, poly I:C stimulus, luciferase, 10K MLSCN set (AID 602277;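 active = inhibition of the reporter signal at or above 50%; inactive = inhibition below 50%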); details: HEK293-TLR3 RL24 IRF3 luciferase reporter, at 10 µM, stronger effect = higher value
[13] = molecular target: Muscarinic acetylcholine receptor M4 (Homo sapiens) (UniProt P08173); assay: compounds altering M4/GIRK thallium flux, either direction, primary screen, M4 allosteric agonist project, cell-based, HEK293 M4/GIRK, BTC-AM (AID 625;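 active = fluorescence slope after compound addition differing from the mean of all tested samples at 99.7% confidence, mostly higher but some lower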;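 note: thallium influx through GIRK channels coupled to M4 in HEK293 cells with BTC-AM dye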); details: at 10 µM, actives lie on both sides
Muscarinic acetylcholine receptor M4 (Homo sapiens), sequence (P08173 whole entry, looked up): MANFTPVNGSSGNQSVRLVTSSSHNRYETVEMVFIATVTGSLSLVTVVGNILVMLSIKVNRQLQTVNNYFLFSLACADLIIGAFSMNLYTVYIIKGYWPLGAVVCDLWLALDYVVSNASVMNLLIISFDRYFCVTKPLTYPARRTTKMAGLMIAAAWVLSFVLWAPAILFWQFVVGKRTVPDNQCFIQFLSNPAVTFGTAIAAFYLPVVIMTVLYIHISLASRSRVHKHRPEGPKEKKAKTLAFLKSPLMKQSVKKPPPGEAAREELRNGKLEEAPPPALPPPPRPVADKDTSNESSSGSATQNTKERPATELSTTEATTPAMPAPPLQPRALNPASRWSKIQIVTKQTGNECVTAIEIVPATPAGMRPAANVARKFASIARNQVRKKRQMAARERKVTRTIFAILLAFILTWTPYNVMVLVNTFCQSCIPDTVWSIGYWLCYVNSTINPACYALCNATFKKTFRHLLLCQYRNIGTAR

[14] = measured here: cell density z-score
[15] = measured here: nuclear c-Myc green intensity z-score
[16] = measured here: nuclear pErk red intensity z-score, stronger effect = higher value

| SMILES | cell count [1] | inhibition [1] | inhibition of aggregation [2] | nuclei count [2] | inhibition [3] | nuclei count [3] | z-score [4, 14] | z-score [4, 15] | z-score [4, 16] | inhibition [5] | fluorescence slope [6] | NADPH fluorescence slope [7] | slope [8] | outcome [9] | inhibition [10] | inhibition [11] | inhibition [12] | fluorescence slope [13] |
| --- | --- | --- | --- | --- | --- | --- | --- | --- | --- | --- | --- | --- | --- | --- | --- | --- | --- | --- |
| CCOc1ccc(-n2c(O)c(C=NCCN3CCNCC3)c(=O)[nH]c2=O)cc1 | 537 | 3.2% (inactive) | -17.4% (inactive) | 96.7% | -38.9% (inactive) | 144% | -0.956 | -1.36 | 0.949 | -4.7% (inactive) | -0.351 (inactive) | -8.4e-06 (inactive) | 0.00537 (inactive) | inactive | 8.26% (inactive) | 14.4% (inactive) | 22.5% (inactive) |  |
| C=C1CC[C@@]2(O)[C@H]3Cc4ccc(O)c5c4[C@@]2(CCN3CC2CC2)[C@H]1O5 | 527 | 0.1% (inactive) | -9.9% (inactive) | 99.2% | -20.4% (inactive) | 109% | 0.737 | 1.29 | -0.809 | 14.6% (inactive) | -0.469 (inactive) | -4e-05 (inactive) | 0.00496 (inactive) | inactive | -15.6% (inactive) | -6.04% (inactive) | 25% (inactive) |  |
| O=C1C2CCN(CC2)[C@@H]1Cc1ccc2ccccc2c1O | 542 | -18.4% (inactive) |  |  | -159% (inactive) | 135% | 0.277 | -1 | -0.726 | 9.91% (inactive) | -0.498 (inactive) | -6.4e-05 (inactive) | 0.00747 (inactive) | inactive | 9.49% (inactive) |  |  |  |
| CNCCc1c[nH]c2ccccc12 | 615 | -10.3% (inactive) | 3.8% (inactive) | 103% | -70.6% (inactive) | 127% | -0.539 | -0.571 | -0.457 | -6.41% (inactive) | -0.506 (inactive) | 2.2e-05 (inactive) | 0.00539 (inactive) | inactive | 1.04% (inactive) | 25.5% (inactive) | 49.1% (inactive) |  |
| CN1[C@@H]2CC[C@H]1CC(OC(=O)C1C=Nc3ccccc31)C2 (stereo partly drawn) | 619 | 0.8% (inactive) | -36% (inactive) | 99.6% | -33.8% (inactive) | 116% | -1.01 | -0.312 | 0.0205 | 8% (inactive) | -0.448 (inactive) | -6.1e-05 (inactive) | 0.00567 (inactive) | inactive | -4.66% (inactive) | -81.8% (inactive) | 52.8% (active) |  |
| c1ccc(Cn2ccnc2)cc1 | 630 | 3.1% (inactive) | 16.2% (inactive) | 94.6% | -120% (inactive) | 130% | 1.25 | -0.35 | 1.06 | 8% (inactive) | -0.486 (inactive) | 3.7e-06 (inactive) | 0.00411 (inactive) | inactive | -7.16% (inactive) | 20.5% (inactive) | 27.2% (inactive) |  |
| C[C@H]1CCCC(=O)CCCCCc2cc(O)cc(O)c2C(=O)O1 | 593 | -6.9% (inactive) | 2.6% (inactive) | 82.4% | -84.5% (inactive) | 116% | 1.09 | -0.366 | -0.0362 | 29.1% (inactive) | -0.439 (inactive) | 2.4e-05 (inactive) | 0.00367 (inactive) | inactive | -7.02% (inactive) | -0.827% (inactive) | 16.9% (inactive) |  |
| OCCOCC#CCN1CCOCC1 | 582 | 8.1% (inactive) | -15.3% (inactive) | 100% | -167% (inactive) | 137% | -0.584 | 1.05 | 0.188 | 17.8% (inactive) | -0.497 (inactive) | -5.8e-05 (inactive) |  | inactive | -6.14% (inactive) | 19.2% (inactive) | 20.5% (inactive) | 0.006 (inactive) |
| C[N+]1(C)CCN(c2ccccc2)CC1 | 637 | -3.4% (inactive) | -27% (inactive) | 102% | -66.8% (inactive) | 118% | 1.65 | -1.1 | -0.542 | 19% (inactive) | -0.439 (inactive) | -4.1e-05 (inactive) | 0.00481 (inactive) | inactive | 7.37% (inactive) and 14.5% (inactive) | 0.511% (inactive) | 51.8% (active) |  |
| NCCc1ccc(O)cc1 | 431 | 6% (inactive) | 11.4% (inactive) | 95.7% | 22.3% (inactive) | 92.7% |  |  |  |  | -0.573 (inactive) | -7e-05 (inactive) |  |  | 7.08% (inactive) | 12.8% (inactive) | 19% (inactive) | 0.00467 (inactive) |
| Cc1ccc(C)c(C2(O)CC(C)N(C)CC2C)c1 (stereo not drawn) | 530 | 1.6% (inactive) | -5.5% (inactive) | 99.7% | -53.3% (inactive) | 111% | -0.226 | 0.594 | -0.947 | 5.35% (inactive) | -0.458 (inactive) | -4.2e-05 (inactive) |  | inactive | -6.61% (inactive) | -14.7% (inactive) | 94.6% (active) | 0.00518 (inactive) |
